Source: PubChem
HCV inh: qHTS Assay for Inhibitors of Hepatitis C Virus (HCV); Huh7.5.1 HCVcc-Cre infection, luciferase reporter, 44 h; Potency, µM (series often up to 41.8 µM), usual class: inhibitors; actives 3.4% (n = 340,000); AID 651820, 2012; active = well fitted inhibition curve with a large enough effect; inconclusive = small, poorly fitted or top-dose-only effect, or another doubt; inactive = no such curve, though single readings can be large or run the other way
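Cells seeded at 1,000/well and cultured 4 h, then compounds added followed by HCVcc-Cre virus (~0.5 moi). After 44 h further culture, luciferase substrate was added, plates held 15 min at room temperature, and luminescence read for 15 sec.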
VACV Venus inh: qHTS for Stage-Specific Inhibitors of Vaccinia Orthopoxvirus: Venus Reporter Primary qHTS | Vaccinia virus Venus reporter expression, fluorescence | actives 0.46% (n = 330,000) | Potency, µM (highest dose often 36.5 µM), most hits filed as inhibitors; calls by dose curve; tested in A549 cells; also: nearly all actives have a fitted effect of over 30% in size
FMDV antiviral: High Throughput Screening for Foot and Mouth Disease Virus Antivirals; FMDV antiviral cell-based qHTS; Potency, µM (titrated, usually from 57.9 µM), usual class: inhibitors; actives 1.2% (n = 410,000); calls by dose curve; tested in HEK293T cells; also: read-out not given here; nearly all actives have a fitted effect of over 45% in size
Vaccinia mCherry: qHTS for Stage-Specific Inhibitors of Vaccinia Orthopoxvirus: mCherry Reporter Primary qHTS; AID 720579, 2013; Potency, µM (titrated, usually from 36.5 µM), usual class: inhibitors; actives 0.63% (n = 310,000); Vaccinia virus mCherry reporter infection, fluorescence; calls by dose curve; tested in A549 cells; also: nearly all actives have a fitted effect of over 35% in size
HCMV inh: qHTS Assay for inhibitors of the human cytomegalovirus (HCMV); activity change, negative = inhibition, % at 57.5 µM; actives 4.5% (n = 410,000); HFF cells, HCMV-luciferase reporter, 72 h; active compounds read low; in the data active = activity change below about -60%; inconclusive = no clear call, values can overlap the other calls; inactive = above about -39%
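Compounds were evaluated in HFFs infected with an HCMV luciferase reporter virus (MOI 1 PFU/cell). Luciferase in lysates collected 72 h post infection served as the replication measure.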
Each line names hits and unclear results; the compound was inactive in the other large screens. This is a sample that favours compounds with a hit; in the whole collection about 7.3% have one here.

CCc1ccc(-n2c(C)cc(/C=N/NC(=O)c3ccncc3)c2C)cc1	HCV inh inconclusive, HCMV inh -79 (no result: VACV Venus inh, Vaccinia mCherry)
CCOc1ccc(N(CC(=O)NC2CCCC2)C(=O)CSc2nnc(COc3ccccc3)o2)cc1	HCV inh 22µM, HCMV inh inconclusive (no result: FMDV antiviral)
Cc1ccccc1CNC(=O)Cc1csc2ccccc12	none (no result: HCV inh)
Cc1ccc(C2NC(=O)c3n[nH]c(C)c32)cc1 (configuration not stated)	none (no result: HCV inh, VACV Venus inh, FMDV antiviral, Vaccinia mCherry)
Cc1c(NC(=O)c2cc(-c3cccc(O)c3)on2)c(=O)n(-c2ccccc2)n1C	none (no result: HCV inh)
Cc1cc(C(=O)NC2CCCc3c2cnn3-c2ccc(C(C)(C)C)cc2)n[nH]1 (configuration not stated)	HCV inh 11µM, FMDV antiviral inconclusive, HCMV inh inconclusive (no result: VACV Venus inh, Vaccinia mCherry)
CCC(C)c1ccc(NC(=S)NC2CCN(Cc3ccccc3)CC2)cc1 (configuration not stated)	HCV inh 10µM, VACV Venus inh 10µM, FMDV antiviral inconclusive, Vaccinia mCherry inconclusive, HCMV inh -98
Cc1ccc(N2CC(NC(=O)C3CCCCC3)CC2=O)cc1C (configuration not stated)	none (no result: HCV inh)
O=C(N/N=C/c1ccc[nH]1)c1cc2ccccc2cc1O	HCV inh inconclusive, HCMV inh -99
CC(=O)c1cccc(-c2cnc3ccc(-c4cccc(Oc5ccccc5)c4)nn23)c1	none (no result: HCV inh, VACV Venus inh, FMDV antiviral, Vaccinia mCherry)
O=C(CSc1ncc(-c2ccccc2)[nH]1)Nc1ccccc1	HCMV inh inconclusive
Cc1ccc2[nH]c3c(N4CCCCCC4)ncnc3c2c1	HCV inh 3.16µM (no result: VACV Venus inh, FMDV antiviral, Vaccinia mCherry, HCMV inh)
CCc1ccc(NC(=O)CSc2nc3c(sc4ccccc43)c(=O)n2CCN(CC)CC)cc1	Vaccinia mCherry inconclusive, HCMV inh -60.5 (no result: HCV inh)
Cc1ccc(OCCCCCCN2CCNCC2)c(Br)c1	HCV inh inconclusive, HCMV inh -63.4
CCc1cccc(CC)c1N1C(=O)COCC1=O	HCMV inh -62.3 (no result: HCV inh)
Cc1cccc2sc(N3CCN(C(=O)c4ccco4)CC3)nc12	none (no result: HCV inh)
COc1ccc(-c2csc(NC(=O)c3ccccc3S(C)(=O)=O)n2)cc1	HCV inh inconclusive, FMDV antiviral 25µM, HCMV inh inconclusive
COC(=O)/C=C\c1cc(O)ccc1O	none (no result: HCV inh, VACV Venus inh, Vaccinia mCherry, HCMV inh)
CCN1/C(=C/C=C/C2=[N+](CC)c3ccccc3C2(C)C)C(C)(C)c2ccccc21	FMDV antiviral 3.55µM, HCMV inh -98.7 (no result: HCV inh, VACV Venus inh)
CCOc1ccc(C(=O)Nc2ccc3nc(N(CC)CC)cc(C)c3c2)cc1	FMDV antiviral 32µM, HCMV inh -86 (no result: HCV inh)
COc1ccc(-c2cc(C3CC3)nc(SCC(=O)c3cccs3)c2C#N)cc1	HCV inh inconclusive
CCOC(=O)c1ccc(NC(=O)c2c(C)oc3nc(C)nc(N4CCCC4)c23)cc1	none (no result: HCV inh)
COc1cc(/C=N/NC(=O)c2cccc([N+](=O)[O-])c2)ccc1O	none (no result: VACV Venus inh, Vaccinia mCherry)
Cc1cc(C)n(-c2ccc(C(=O)N3CCc4c(cnc(C)c4CNC(=O)c4ccccc4F)C3)cc2)n1	none (no result: HCV inh, HCMV inh)
O=C(Nc1ccc2c(c1)OCO2)c1csc([C@H]2C[C@H](O)[C@@H](CO)O2)n1	HCMV inh -97.5 (no result: HCV inh)
Cc1ccc(CNC(=O)CCc2cn(Cc3ccc(C)cc3)c3ccccc23)cc1	none (no result: HCV inh)
O=C(Nc1ccc(F)cc1)c1nc(S(=O)(=O)Cc2ccccc2)ncc1Cl	HCV inh 8.9µM, FMDV antiviral inconclusive, HCMV inh -112 (no result: VACV Venus inh, Vaccinia mCherry)
O=[N+]([O-])c1cccc(CN2CCN(Cc3ccc(Cl)cc3)CC2)c1	HCV inh 10µM, FMDV antiviral inconclusive, HCMV inh -77
CCN1CCCC1CNC(=O)c1cnn(-c2nccc(-c3cccs3)n2)c1C(C)C (configuration not stated)	none (no result: HCV inh, HCMV inh)
NC(=O)CN1C(=O)C(O)(CC(=O)/C=C\C=C\c2ccccc2)c2ccccc21 (configuration not stated)	VACV Venus inh inconclusive, Vaccinia mCherry inconclusive, HCMV inh -70
Cc1ccc(-c2nc(Nc3ccc(O)cc3)c3ccccc3n2)cc1	HCV inh 7.1µM, Vaccinia mCherry inconclusive
CCOC(=O)c1sc2ccccc2c1S(=O)(=O)Nc1c(C)cccc1C	none (no result: HCV inh)
Cc1ccccc1OCCn1cc(C(=O)O)c2ccccc21	none
CC(=O)Nc1ccc(Nc2nc(-c3sc(NC(C)=O)nc3C)cs2)cc1	HCV inh 11µM
COc1ncc2nc(-c3ccc(F)cc3)c(=O)n(C3CC3)c2n1	none (no result: HCV inh, VACV Venus inh, Vaccinia mCherry, HCMV inh)
O=C(Nc1ccc(N2CCCC2)c(Cl)c1)c1ccco1	HCV inh inconclusive, HCMV inh -90 (no result: FMDV antiviral)
OCC1OC(n2ccc3c(NO)ncnc32)C(O)C1O (configuration not stated)	HCV inh inconclusive, VACV Venus inh 1.1µM, FMDV antiviral inconclusive, Vaccinia mCherry inconclusive, HCMV inh -98
CCCCOc1cccc(C(=O)Nc2cc(NC(=O)c3ccco3)ccc2OC)c1	HCMV inh -104 (no result: HCV inh)
O=C(CCc1cn(Cc2ccccc2F)c2ccccc12)NCc1ccc(Cl)cc1	FMDV antiviral 10µM (no result: HCV inh)
CC(C)(C)c1cc(/C=N/NC(=O)Cc2nc3ccccc3[nH]2)cc(C(C)(C)C)c1O	HCMV inh -79 (no result: Vaccinia mCherry)
COc1ccc(/C=N/NC(=O)c2cnccn2)c(OC)c1OC	none (no result: VACV Venus inh, Vaccinia mCherry)
Cc1ccc(C)c2c1c1ccccc1n2C	HCV inh inconclusive
CN(Cc1nc(Cc2ccccc2F)no1)Cc1cccc2ncccc12	HCV inh 11.2µM, FMDV antiviral 15.8µM, HCMV inh -84.7
COc1ccc(-c2ccc(/C=C(\NC(=O)c3ccccc3)C(=O)N3CCOCC3)o2)cc1	VACV Venus inh inconclusive, Vaccinia mCherry inconclusive, HCMV inh -63
Cc1cnc(SCC2CCCO2)nc1C1CCCN(C(=O)c2ccc(S(N)(=O)=O)cc2)C1 (configuration not stated)	none (no result: HCV inh, HCMV inh)
CCO[C@@H](Cc1ccc(OCCc2ccc(OS(C)(=O)=O)cc2)cc1)C(=O)O	none (no result: HCV inh, VACV Venus inh, FMDV antiviral, Vaccinia mCherry)
O=C(CCn1c(=O)c2cccn2c2ccc(F)cc21)NCCc1ccccc1Cl	HCMV inh inconclusive (no result: HCV inh)
Cn1c(=O)c2c(ncn2CC(=O)N/N=C/C(Br)=C/c2ccccc2)n(C)c1=O	FMDV antiviral inconclusive, HCMV inh inconclusive
COc1ccc(NC(C)C(=O)N/N=C/c2ccc([N+](=O)[O-])s2)cc1 (configuration not stated)	HCV inh inconclusive, VACV Venus inh 13µM, Vaccinia mCherry 8.9µM, HCMV inh inconclusive
CO[C@H]1C=CO[C@@]2(C)Oc3c(C)c(O)c4c(O)c(c(C=NN5CCN(C)CC5)c(O)c4c3C2=O)NC(=O)C(C)=CC=C[C@H](C)[C@H](O)[C@@H](C)[C@@H](O)[C@@H](C)[C@H](OC(C)=O)[C@H]1C	none (no result: HCV inh, VACV Venus inh, Vaccinia mCherry, HCMV inh)
Cc1ccc(S(=O)(=O)NCc2ccc(C(=O)N3CCN(c4ccc([N+](=O)[O-])cc4)CC3)cc2)cc1	HCV inh 3.98µM, FMDV antiviral inconclusive, HCMV inh -98.3 (no result: VACV Venus inh, Vaccinia mCherry)
COc1ccc(C(=O)N2CCc3[nH]nc(-c4ccccc4)c3C2)cc1	HCV inh 11µM
Cc1ccc(-n2ncc3c2CCCC3NC(=O)CCCN2CCCC2=O)cc1C (configuration not stated)	none
CN(C)c1cccc(/C=C(\C#N)c2ccccc2)c1	HCV inh 11.2µM, VACV Venus inh inconclusive
